# Shown is part of a subset that was picked to be rich in hits.
# Marburg entry inh – Marburg virus entry inhibition; Marburg virus pseudotyped entry inhibition, cell reporter; actives 1.8% (n = 300,000); Potency, µM (doses to about 37.8 µM), for the others: at the highest dose activity change, negative = inhibition, usual class: inhibitors; calls by dose curve; tested in HEK293 cells; note: potency is the fitted concentration of half-maximal effect; % is set by controls: 0 for no effect and ±100 for the full control effect
# VACV Venus inh – vaccinia inhibition (Venus reporter) | Vaccinia virus Venus reporter expression, fluorescence | Potency, µM (series often up to 36.5 µM), for the others: top-dose activity change, negative = inhibition, actives largely listed as inhibitors | actives 0.46% (n = 330,000) | AID 720580; calls by dose curve; tested in A549 cells; note: potency is the fitted concentration of half-maximal effect; % is set by controls: 0 for no effect and ±100 for the full control effect; nearly all actives have a fitted effect of over 30% in size
# Lassa entry inh – inhibitors of Lassa virus binding or cell entry. Lassa virus pseudotype entry inhibition, cell reporter. actives 1.2% (n = 300,000). Potency, µM (highest dose often 37.9 µM), without a hit: at the top dose activity change, negative = inhibition, hits mostly inhibitors; calls by dose curve; tested in HEK293 cells; note: potency is the fitted concentration of half-maximal effect; % is set by controls: 0 for no effect and ±100 for the full control effect; nearly all actives have a fitted effect of over 50% in size
# VACV mCherry inh – inhibitors of vaccinia virus infection (mCherry reporter signal); actives 0.63% (n = 310,000); AID 720579; Potency, µM (doses to about 36.5 µM), without a hit: at the highest dose activity change, negative = inhibition, most hits filed as inhibitors; Vaccinia virus mCherry reporter infection, fluorescence; calls by dose curve; tested in A549 cells; note: potency is the fitted concentration of half-maximal effect; % is set by controls: 0 for no effect and ±100 for the full control effect; nearly all actives have a fitted effect of over 35% in size
# CHX counter – affects cycloheximide protein synthesis inhibition readout, counter-screen; cell reporter, cycloheximide protein synthesis inhibition counterscreen; max response, %; actives 12% (n = 300,000); in the data active = max response mostly above about 13%, no sharp cut-off; inactive = mostly below about 14%; note: read at 38.3 µM for the half of the compounds with a filed dose; 0% is about no effect
# Shiga inhibitor – blocks Shiga toxin action in Vero cells; Vero cells, Shiga toxin protein synthesis inhibition reporter; inhibition, % at 38.7 µM; actives 9.2% (n = 290,000); AID 2315; in the data active = inhibition mostly above about 28%, no sharp cut-off; inactive = mostly below about 43%; note: 0% is about no effect
# An asterisk follows results filed as active; i = inactive; ? = inconclusive; . = no result given; + = active, no number; ! = a repeat was not active; [ ] = remark or other dose.
SMILES,Marburg entry inh,VACV Venus inh,Lassa entry inh,VACV mCherry inh,CHX counter,Shiga inhibitor
COc1ccc(-c2cc(OC)c3ccccc3n2)cc1,-16%,-22%,14%,-30%,14,+
CN(C)CCCSc1nc2ccccc2s1,.,.,.,.,23*,68*
C/C(=N\NC(=O)CCn1nnc2ccccc21)c1cccs1,39%[46.1 µM],-17%,1%[46.1 µM],i,33*,51*
COc1cc(C(=S)N2CCCC2)ccc1OS(=O)(=O)c1ccc(NC(C)=O)cc1,-24%,.,16µM*,.,3,31
CCn1ccc2cc(S(=O)(=O)N3CCC(C(=O)NCCc4ccc(SC)cc4)CC3)ccc21,.,-14%,-4%[46.1 µM],-24%,.,.
Clc1ccc2nc(C3CCN(Cc4ccccc4)CC3)[nH]c2c1,?,-25%,?,-6%,-3,-8
CCOC(=O)c1c(C)oc2c1c(C(c1ccncc1)N1CCOCC1)c(O)c1ccccc12 (stereo not given),?,-9%,?,.,51*,100*
O=C1CCN(Cc2cccc(C(F)(F)F)c2)CCN1Cc1ccccn1,.,3%,.,-7%,.,.
Cc1ccc(OCC(=O)N/N=C/c2cn(C)c3ccccc23)cc1,.,.,.,.,0,-10
CC(=O)c1c(C)[nH]c(C(=O)OCCCCN2C(=O)c3ccccc3C2=O)c1C,8.2µM*,.,?,.,7,-21
CC(=O)Nc1ccc(-c2csc(NC(=O)C3=COCCO3)n2)cc1,-20%,-8%,-2%,i,.,.
CC(C)C[C@@H](CSc1ccc(Br)cc1)N1CCN(C)CCC1=O,.,-12%,.,i,40*,57*
CCS(=O)(=O)N1Cc2ccccc2CC1C(=O)Nc1ccc(OC)cc1 (stereo not given),.,-12%,.,i,35*,48
CC(=O)NCc1ccc(-c2csc(-c3cccs3)n2)cc1,?,-26%,-6%,-9%,21*,86*
Oc1ccc(-c2nc3ccccc3s2)cc1,.,.,.,.,32*,32
CCCCN(C)C(=O)CN1C(=O)c2cccnc2Oc2ccc(Cl)cc21,.,-6%,-21%[46.1 µM],-7%,.,.
O=C1CS/C(=N/N=C\c2ccn[nH]2)N1,2%,-8%,-12%,-12%,0,-3
c1ccc2c(CCNc3ncnc4nc[nH]c34)c[nH]c2c1,-45%,?,?,?,14,15
COc1ccc(NC(=O)c2ccc(-c3ccccc3C(F)(F)F)o2)cc1,-10%,-13%,?,i,10,18
COc1cccc(C(=O)Nc2cc3c(cc2C(=O)c2ccc(C)cc2)OCCO3)c1,?,6%,14%[46.1 µM],7%,.,.
O=C1N=C(N2CCCCC2)SC1=C1CCCCC1,21%,-27%,?,.,33*,114*
Cc1cc(C)cc(C(=O)N/N=C/c2ccoc2)c1,.,.,.,.,7,-16
COC(=O)c1c(C)oc2ccc(N(C(=O)c3ccncc3)S(=O)(=O)c3c(C)cc(C)cc3C)cc12,?,-21%[7.34 µM],?,-25%[7.34 µM],.,.
CCOc1ccccc1-c1nc(-c2ccc(C)nc2OC)no1,?,-14%,-22%,-20%,44*,92*
COC(=O)c1ccc(NC(=O)Nc2ccc3c(c2)OCO3)cc1,?,-7%,-14%[46.1 µM],-1%,50*,87*
SMILES,Marburg entry inh,VACV Venus inh,Lassa entry inh,VACV mCherry inh,CHX counter,Shiga inhibitor
O=C(NCCc1ccccc1)c1ccc(-c2ccccc2C(F)(F)F)o1,4%,-20%,?,-9%,1,-9
Cc1cccc(Cn2c(=O)n(-c3ccc(Cl)c(Cl)c3)c(=O)c3c(C)c(C)sc32)c1,-5%[46.1 µM],-11%,7%[46.1 µM],-8%,.,.
COc1ccc(C(=O)Nc2cccc(S(=O)(=O)N3CCCC3)c2)cc1S(=O)(=O)N1CCOCC1,-7%[46.1 µM],-8%,-4%[46.1 µM],i,.,.
CCCOC(=O)Nc1ccc(C(N)=O)cc1,15%,-10%,13%,-6%,24*,19
O=C(NCCCN1CCN(c2ccccc2F)CC1)c1ccc2nc(N3CCCCC3)sc2c1,?,-23%,?,-8%,.,.
CCC(=O)Nc1cccc(-c2ccc(N3CCC(C)CC3)nn2)c1,.,.,.,.,45*,64*
CCc1nc(C)cn1S(=O)(=O)c1ccc(Cl)c(Cl)c1OC,?,-15%[7.34 µM],-19%[46.1 µM],-13%[7.34 µM],.,.
Cc1cc(C)nc(SCc2ccc(C(=O)NNC(=O)Nc3cccc(Cl)c3)cc2)n1,?,11µM*,11µM*,14µM*,-1,-7
Nc1ccc(-c2ccc3ccccc3n2)cc1,6.3µM*,.,?,.,25*,71*
CCN(Cc1ccncc1)Cc1ccc2c(c1)CN(C(=O)c1ccc(C)cc1)CCO2,.,5%,.,-6%,.,.
COc1nc(NCc2cccnc2)nc(OC)n1,5%,.,-13%,.,11,33
O=C(Cn1c(=O)n(Cc2ccco2)c(=O)c2ccccc21)Nc1ccc(Cl)cc1Cl,1%[46.1 µM],-12%,?,-6%,.,.
O=C(C[C@@H]1C/C=C\C[C@H](Cc2ccc(F)cc2)C(=O)OC[C@H]2CCCN2C1=O)NCCO,.,1%,.,-11%,.,.
O=c1[nH]c2ccccc2nc1/C=C(\O)c1cccs1,-25%[46.1 µM],2%,-28%,i,42*,109*
Nc1cn(C2OC(CO)C(O)C2O)c(=O)[nH]c1=O (stereo not given),.,.,.,.,-3,-12
CS(=O)(=O)Nc1ccc(-c2nc3ccccc3s2)cc1,?,-6%,?,4%,.,.
CC(=O)OC[C@H]1O[C@H](C#Cc2ccccc2)C=C[C@H]1OC(C)=O,21%[14.2 µM],.,.,.,.,.
COc1cc(OC)c2ccc(=O)oc2c1C(CC(=O)N1CCCC1)c1ccc(N(C)C)cc1 (stereo not given),.,-7%,.,-22%,22*!,30
Oc1sc(C=Nc2ccccc2)c2ccccc12,-22%,.,11%,.,68*,80*
CCCCC(=O)Nc1cccc(-c2cn3ccccc3n2)c1,-5%,-7%,0%,-9%,29*,108
CCOc1ccc(C(=O)Nc2nnc(SCC(=O)NCC3CCCO3)s2)cc1 (stereo not given),.,.,.,.,38*,48
COc1ccc(CCNC(=O)Cn2nnc(C(=O)Nc3ccc(Br)cc3)c2N)cc1OC,0%[46.1 µM],-12%,-25%[46.1 µM],-20%,31*,19
CN(C)/C=C/C(=O)c1ccc(Br)s1,15%[46.1 µM],4%,-1%[46.1 µM],i,21*,54*
CC(=O)c1c(C)[nH]c(C(=O)NC2=NCCS2)c1C,8%,.,14%,.,17*,30*
CC(NS(=O)(=O)c1ccc(N)cc1)C1CC2CCC1C2 (stereo not given),-1%[46.1 µM],-27%,1%,?,-3,-4
Cc1cnc(C(=O)Nc2ccc(N3CCCCC3)cc2)cn1,?,-18%,?,i,32*,84*

# Screening data: PubChem BioAssay, National Center for Advancing Translational Sciences (NCATS)
